Hit rate of the full screen: of about 69,000 compounds, about 8,600 (12%) showed an effect of 50% or more. This is one part of a sample in which strong results are shown more often than they occur.
Tested on: Plasmodium berghei
Assay: Screen against P. berghei liver stage (PbLuc), transformed with Luciferase, at 10uM
Format: functional, HepG2
Conditions: tested at 10 uM

In order of falling INHIBITION:
1. Cc1nccc(NCc2cncc3c2CCN(CC2CCOC2)C3)n1 (stereo not drawn)  91.9%
2. Cc1nccc(NCc2cncc3c2CCN(CC2CC2)C3)n1  84.7%
3. CCCN(Cc1nc2ccccc2[nH]1)Cc1ccccc1OC  82.3%
4. CN(CCNS(C)(=O)=O)C(=O)c1ccc(Cl)c(Cl)c1  66.5%
5. CCCN(Cc1cnc2ccccc2n1)Cc1ccccc1OC  61.9%
6. Cc1ccc(C(=O)N(C)S(C)(=O)=O)cc1Cl  61.9%
7. Cc1cc(C(=O)N(C)S(=O)(=O)C(C)C)ccc1F  61.9%
8. CN(Cc1ccoc1)C(=O)C1CCN(C(=O)C2CCCC2)CC1  61.1%
9. COc1nc2c(cc1C(=O)N1CC[C@H](CO)[C@@H](O)C1)CCC2  61%
10. Cc1cc(C(=O)N(C)S(C)(=O)=O)ccc1F  61%
11. COc1nc2c(cc1C(=O)N1CCCOC(Cn3cccn3)C1)CCC2 (stereo not drawn)  59.1%
12. CN(C)S(=O)(=O)NC1CCCc2c1cnn2-c1ccc(C(C)(C)C)cc1 (stereo not drawn)  58.8%
13. CC(c1ccon1)N(C)C(=O)C1CCN(C(=O)C2CCC2)CC1 (stereo not drawn)  57.5%
14. COc1nc2c(cc1C(=O)N1CCCOC(CN3CCCC3)C1)CCC2 (stereo not drawn)  54.5%
15. CCc1c(C(=O)N2CCN(CC(N)=O)CC2)cnn1C(C)(C)C  53.8%
16. CS(=O)(=O)NCc1cncc2c1CCN(CC1CCOC1)C2 (stereo not drawn)  53.4%
17. c1cnc(NCc2cncc3c2CCN(CC2CC2)C3)nc1  48.4%
18. CCc1c(C(=O)N2CCC(CC(N)=O)CC2)cnn1C(C)(C)C  47.1%
19. CCCN(Cc1ccccn1)Cc1ccccc1OC  45.2%
20. CN(Cc1cnc(N)nc1)C(=O)C1CCN(C(=O)C2CCCC2)CC1  44.3%
21. CCc1c(C(=O)N2CCCN(C(C)=O)CC2)cnn1C(C)(C)C  44.3%
22. Cc1nc(NCc2nonc2C)cc(C(C)Cn2nc(C)c(C)c2C)n1 (stereo not drawn)  43.8%
23. CCC(=O)N1CCN(CCn2cccn2)c2ncccc2C1  43%
24. Cc1cc(C(=O)N(CC(=O)O)CC(C)C)ccc1F  40.9%
25. CCc1ncc(C(=O)N2CCCOC(Cn3cccn3)C2)cn1 (stereo not drawn)  40.2%
26. Cc1ccc(C(=O)N(CC(=O)O)CC(C)C)cc1F  39.7%
27. CCCN(Cc1ccc(S(=O)(=O)NC)cc1)Cc1ccccc1OC  38.6%
28. CCN1CC2(CC1=O)CN(Cc1ccncc1)CCN(C(=O)C(C)C)C2 (stereo not drawn)  38.5%
29. CCCN(Cc1ccc(OC)nc1)Cc1ccccc1OC  37.8%
30. Cc1ccc(CN(CCN(C)C)Cc2nc3ccccc3[nH]2)s1  36.5%
31. Cc1cc(Br)ccc1C(=O)N(C)CCNS(C)(=O)=O  35.9%
32. O=C(O)c1c(-c2ccncc2)ncc2c1CCN(CC1CCOC1)C2 (stereo not drawn)  34.9%
33. Cc1occc1C(=O)N1CCO[C@H]2[C@H](OCc3cccnc3)CC[C@@H]21  34.4%
34. CC(c1ccon1)N(C)C(=O)C1CCN(C(=O)C2CC2)CC1 (stereo not drawn)  34%
35. Cc1ccc(-n2ncc3c2CCCC3N)cc1C (stereo not drawn)  33.7%
36. Cc1ccc(S(=O)(=O)N2CCC(c3n[nH]cc3C)C2)cc1 (stereo not drawn)  32.8%
37. COc1ccc2c(ccn2CCC(=O)Nc2nc[nH]n2)c1  29.9%
38. Cc1nccc(NCc2cncc3c2CCN(CCN(C)C)C3)n1  29.4%
39. Cc1ccnc(NC(=O)C(C)Cn2cncn2)c1 (stereo not drawn)  28.4%
40. COc1ccc2cc(C(=O)N3CC[C@H](CO)[C@H](O)C3)n(C)c2c1  27.6%
41. Cc1ccc(C(=O)N(C)CCNS(C)(=O)=O)cc1Br  23.9%
42. CC(C)(C)c1ccc(-n2ncc3c2CCCC3N)cc1 (stereo not drawn)  22.6%
43. Cc1oncc1C(=O)N1C[C@H]2CCCC(N(C)Cc3cccs3)[C@H]2C1 (stereo partly drawn)  21.6%
44. CC(Cc1ccco1)NC(=O)Nc1ccc(N2CCCC2)nc1 (stereo not drawn)  21.425%
45. Cc1ccc(C(=O)N2CCCS2(=O)=O)cc1Cl  21.1%
46. Cn1cc(C2CCCN2CCC(=O)N2CCc3sccc3C2)cn1 (stereo not drawn)  19.2%
47. CCOC(=O)Cc1csc(NC(=O)c2ccc(=O)[nH]n2)n1  18.4%
48. COc1ccc(C(=O)N2CC[C@H](CO)[C@H](O)C2)c(C)c1  16.8%
49. CCc1ncncc1C(=O)N1CCN(Cc2cscn2)CC1  15.5%
50. CCS(=O)(=O)CC(=O)NC(C)c1ccc(OCCC(C)C)cc1 (stereo not drawn)  15.4%
51. Cc1ccc(CN2CCC(O)(Cn3nc(-c4cccs4)oc3=O)CC2)o1  14.6%
52. CCc1ncnc2c1CCN(Cc1cccs1)CC2  13.7%
53. O=C(c1cccc(-n2cccn2)c1)N1CCCOC(CN2CCCC2)C1 (stereo not drawn)  13.7%
54. Cc1sc(C(=O)N(C)S(C)(=O)=O)cc1-c1ccc(F)cc1  13.3%
55. COc1ccc(CN2CC[C@H]3CO[C@H](CNC(=O)N(C)C)[C@H]3C2)cc1  12.7%
56. O=c1c2c[nH]c(N3CCC(O)CC3)nc-2cn1Cc1cccc(F)c1  11.8%
57. COCCN1C(=O)CCC12CCC(NCc1nccs1)CC2 (stereo not drawn)  10.5%
58. Cc1nn(Cc2ccc(C(=O)NC3CCS(=O)(=O)C3)cc2)c(C)c1Br (stereo not drawn)  7.3%
59. Cn1cc(CN2CCc3onc(COCC4CC4)c3C2)cn1  5.96%
60. CN(C(=O)c1ccc(Cl)c(S(C)(=O)=O)c1)c1ccccc1  5.91%
61. CC(C)N1CCC(C(=O)N(C)C(C)c2ccon2)CC1 (stereo not drawn)  1.94%
62. O=C(c1cccc(-n2cccn2)c1)N1CCCOC(Cn2cccn2)C1 (stereo not drawn)  0.891%
63. O=C(NCc1cncc2c1CCN(CC1CCOC1)C2)c1ccno1 (stereo not drawn)  -0.813%
64. COCCC1(CO)CCCN(C(=O)CCC(F)(F)F)C1 (stereo not drawn)  -1.49%
65. CCc1nc(CN2CCCC(NCc3nc(C)c(C)o3)C2)no1 (stereo not drawn)  -2.19%
66. CCC(C)(C)C(=O)Nc1ccc2ccn(CC(=O)NC)c2c1  -3.47%
67. Cc1cccc(N2CCCC2c2nc(C)ncc2CN(C)C)n1 (stereo not drawn)  -3.94%
68. Cc1ccc(CN2Cc3nccn3CC(Cn3cncn3)C2)s1 (stereo not drawn)  -9.02%
69. COc1cccc(C2CCCN2C(=O)c2cc3c(nc2OC)CCC3)c1 (stereo not drawn)  -10.8%
70. O=C(O)c1c(-c2cccnc2)ncc2c1CCN(CC1CCOC1)C2 (stereo not drawn)  -21.1%
71. O=C(CC1COCCN1)N1CCCN(C2Cc3ccccc3C2)CC1 (stereo not drawn)  -22.1%
72. Cc1nc(CN2CCC3(CCN(c4ncc(F)cn4)C3)C2=O)cs1 (stereo not drawn)  -23.7%
73. CN1CC2(CCN(C(=O)c3cn4cccnc4n3)CC2)CC1=O  -28.9%
74. CC(=O)N(Cc1ccoc1)C1CCCCC1  -29.5%
75. COCc1nnc(NC(=O)c2cn(C(C)C)c3ccc(OC)cc23)s1  -42.5%
76. CN(CC(F)(F)F)C(=O)c1ccc(F)c(NS(C)(=O)=O)c1  -43.5%
77. O=C(NCc1cncc2c1CCN(CC1CCOC1)C2)c1ccco1 (stereo not drawn)  -46%
78. COc1cc(-c2nc3c([nH]2)CCCNC3=O)ccc1OC(C)C  -125%

— ChEMBL document CHEMBL4513216, “Probing the Open Global Health Chemical Diversity Library for Multistage-Active Starting Points for Next-Generation Antimalarials” (ACS Infect Dis, 2020)
